# Measured values as given in PubChem BioAssay AID504357 (The Scripps Research Institute Molecular Screening Center, 2011).
# Out of some 340,000 compounds screened, about 700 (0.21%) were called active. Cut-off read from the data, not from the text of the source: active = inhibition above about 22% (passing the limit was not always enough); inactive = the rest. The sample as a whole holds a higher share of actives than the screen did.
# Molecular target: Mu-type opioid receptor (Homo sapiens) + Delta-type opioid receptor (Homo sapiens) (UniProt P35372+P41143)
# Experiment: OPRM1-OPRD1 heterodimer inverse agonism – cell-based, luminescence, primary screen (AID 504357);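 note: 0% = cells with DMSO and 100% = wells without cells with DMSO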
# Details: cell-based MOR-DOR heterodimer luminescence, at 9.3 µM, active compounds read high
# Mu-type opioid receptor (Homo sapiens) + Delta-type opioid receptor (Homo sapiens), sequence (P35372 whole entry, looked up): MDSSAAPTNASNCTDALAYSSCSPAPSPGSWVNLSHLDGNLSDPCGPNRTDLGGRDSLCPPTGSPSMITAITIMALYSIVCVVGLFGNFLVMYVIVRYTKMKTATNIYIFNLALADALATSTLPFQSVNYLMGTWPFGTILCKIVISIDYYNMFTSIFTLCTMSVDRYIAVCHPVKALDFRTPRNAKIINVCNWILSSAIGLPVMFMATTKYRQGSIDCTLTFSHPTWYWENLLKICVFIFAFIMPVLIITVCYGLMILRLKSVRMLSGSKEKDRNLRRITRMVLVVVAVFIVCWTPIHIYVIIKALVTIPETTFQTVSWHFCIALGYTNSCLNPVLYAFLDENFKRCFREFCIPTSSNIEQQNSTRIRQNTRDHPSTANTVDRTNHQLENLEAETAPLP
# Mu-type opioid receptor (Homo sapiens) + Delta-type opioid receptor (Homo sapiens), sequence (P41143 whole entry, looked up): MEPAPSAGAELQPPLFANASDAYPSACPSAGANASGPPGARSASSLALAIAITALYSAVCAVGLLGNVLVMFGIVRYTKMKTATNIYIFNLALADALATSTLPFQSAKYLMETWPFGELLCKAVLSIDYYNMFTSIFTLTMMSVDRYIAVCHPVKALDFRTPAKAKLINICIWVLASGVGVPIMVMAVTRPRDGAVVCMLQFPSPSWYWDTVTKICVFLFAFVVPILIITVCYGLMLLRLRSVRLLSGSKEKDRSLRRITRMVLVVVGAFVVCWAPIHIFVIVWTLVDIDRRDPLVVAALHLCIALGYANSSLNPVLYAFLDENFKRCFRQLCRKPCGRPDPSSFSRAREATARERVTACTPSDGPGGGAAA
row,Structure (SMILES),inhibition
1,O=C(NNC(=O)c1ccc(Cl)cc1Cl)c1cccs1,2.42% (inactive)
2,CC(C)OC(=O)CN1CCN(c2ccc(Cl)cc2)CC1,-2.26% (inactive)
3,O=[N+]([O-])/C=C/c1ccc2c(ccn2Cc2ccccc2)c1,38.9% (active)
4,O=C1C(Cl)=C(N2CCOCC2)C(=O)N1c1ccccc1,7.3% (inactive)
5,COc1cc(C(=O)OC(C)C(=O)NCC2CCCCC2)cc(NC(=O)c2ccco2)c1OC (stereo not given),-157% (inactive)
6,O=C(NCCSc1ncc(-c2ccccc2)[nH]1)c1ccco1,13.1% (inactive)
7,Cc1ccc2nc(SCc3nnc(-c4ccccc4[N+](=O)[O-])o3)c(C#N)cc2c1,13% (inactive)
8,Cc1cc(O)c(C2(O)C(=O)Nc3ccccc32)cc1C (stereo not given),10.4% (inactive)
9,CCNc1nc(NC(C)C)nc(OCCOC(=O)c2ccccc2)n1,0.3% (inactive)
10,O=C(O)CCN1C(=O)CC2(CCCCC2)C1=O,14.8% (inactive)
11,CC(=O)c1ccc(NC(=O)CCc2nnc3ccc(NCc4ccco4)nn23)cc1,18.1% (inactive)
12,Cc1ccc(Nc2nnc(SC(C)C(=O)NC3CC3)s2)cc1 (stereo not given),5.95% (inactive)
13,COC(=O)C1(CCSC)NC(c2ccc(OC)cc2OC)C2C(=O)N(c3cccc(C(C)=O)c3)C(=O)C21 (stereo not given),15.3% (inactive)
14,CCCS(=O)(=O)C(=C1Nc2ccccc2N1)S(=O)(=O)CCC,3.81% (inactive)
15,CCCNC(=O)CCn1cc(-c2ccc(OC)cc2)nc1CCN,7.6% (inactive)
16,COc1cc(C2C(N3C(=O)c4ccccc4C3=O)C(=O)N2c2ccc(C)c(C)c2)cc(OC)c1OC (stereo not given),8.56% (inactive)
17,CCSC1=NCCN1S(=O)(=O)c1ccc(F)cc1,2.33% (inactive)
18,CN(C)/C=C1/Nc2ccccc2C1=O,34.7% (active)
19,Cc1cccc2c1N(CC(=O)OC(C)C)C(=O)C2=O,67.2% (active)
20,COc1ccccc1C(=O)NC(=O)COC(=O)c1ccco1,3.92% (inactive)
21,CCN(CC(=O)NCc1ccco1)S(=O)(=O)c1ccc(F)cc1,-7.35% (inactive)
22,CCN(CCCNC(=O)C1CCN(S(=O)(=O)c2cnc[nH]2)CC1)c1ccccc1,-0.9% (inactive)
23,CCOCCCNC(=O)C(NC(=O)Cc1c[nH]c2ccccc12)c1ccc(OC)cc1 (stereo not given),12.1% (inactive)
24,O=C(O)C(=Cc1ccccc1[N+](=O)[O-])c1ccccc1,9.45% (inactive)

row,Structure (SMILES),inhibition
1,CSc1ccc(Cl)c(C(=O)OCC(=O)N2CCNC2=O)c1,16.2% (inactive)
2,Cc1nccn1CCC1CCCCN1C(=O)CCc1nnc(-c2ccsc2)o1 (stereo not given),11.7% (inactive)
3,CC(C)(C)c1nnc(NC(=O)C2c3ccccc3Oc3ccccc32)s1,-37% (inactive)
4,CCCCC(=O)NNC(=S)NC(=O)C(c1ccccc1)c1ccccc1,27.8% (active)
5,O=C(CCc1[nH]c2ccccc2c1Sc1ccccc1)N(CCO)CCO,8.56% (inactive)
6,COc1ccc(CC(=O)OC(C)C(=O)Nc2ccc(S(N)(=O)=O)cc2)cc1 (stereo not given),6.12% (inactive)
7,CCN(CC)C(=O)CN(c1cccc(OC)c1)S(=O)(=O)c1ccc(C)cc1,13% (inactive)
8,Cc1cc(C)c(S(=O)(=O)N2CCC(C(=O)OCc3c(C)noc3C)CC2)c(C)c1,6.69% (inactive)
9,CCn1cc(CCC(=O)NCc2ccc(F)cc2)c2ccccc21,-13.5% (inactive)
10,Cc1cccc(CC2(O)C(=O)Nc3ccccc32)n1 (stereo not given),15.9% (inactive)
11,Cc1cc(OC(=O)c2ccccc2)c([N+](=O)[O-])c(=O)[nH]1,-3.39% (inactive)
12,CC(NC(=O)c1ccccc1)C(=O)Nc1ccccc1 (stereo not given),19.2% (inactive)
13,CC1CCCC(N2CCN(C(=O)c3ccc(F)cc3)CC2)C1 (stereo not given),1.43% (inactive)
14,COc1cc(/C=C/C(=O)N2CCc3ccccc3C2)cc(OC)c1OC,15.2% (inactive)
15,CCOC(=O)c1c(-n2cnnn2)sc(C)c1C,18.6% (inactive)
16,O=C1CCC(=O)N(O)CCCCCNC(=O)CCC(=O)N(O)CCCCCNC(=O)CCC(=O)N(O)CCCCCN1,8.42% (inactive)
17,Cc1ccc(NC(=S)Nc2ccc(F)cc2)cc1,9.82% (inactive)
18,Cc1ccc(S(=O)(=O)Oc2ccc(/C=N/NC(=O)c3c(Cl)cnn3C)cc2)cc1,6.6% (inactive)
19,Cc1nc2c(-c3ccc(F)cc3)c(C)nn2c(C)c1CCC(=O)N1CCN(c2ccccn2)CC1,8.06% (inactive)
20,O=C(NC1CCCCCCC1)c1cccs1,-15.7% (inactive)
21,Cc1cc(/C=C2/SC(=O)N(CC(=O)OC(C)C)C2=O)c(C)n1C,5.02% (inactive)
22,CC(C)(C)SCCSC1=CC(=O)CC(c2ccccc2)C1 (stereo not given),-50% (inactive)
23,COc1ccc(NC(=O)c2cccc3c2C(=O)N(CC2CCCO2)C3)cc1OC (stereo not given),16.3% (inactive)
24,O=C(c1cc2ccccc2s1)N1CCN(c2ccccn2)CC1,5.35% (inactive)

row,Structure (SMILES),inhibition
1,Oc1[nH]c2ccccc2c1N=Nc1c(F)c(F)c(F)c(F)c1F,13.1% (inactive)
2,Cc1ccc(NC(=O)c2cccs2)cc1S(=O)(=O)N(C)C,0.25% (inactive)
3,O=C(Nc1cccc(Br)c1)C1CC(=O)N(C2CCCC2)C1 (stereo not given),-5.3% (inactive)
4,COc1ccc(N2CC(NS(=O)(=O)c3ccc4ccccc4c3)CC2=O)cc1 (stereo not given),7.42% (inactive)
5,Cc1cccc(C2c3[nH]c4ccccc4c3CCN2C(=O)c2cc(-c3cccn3C)n[nH]2)n1 (stereo not given),-17.1% (inactive)
6,CSCCC(NC(=O)COc1ccccc1)C(=O)OCCOc1ccc(Br)cc1 (stereo not given),-28.3% (inactive)
7,Cc1ccc2c(c1)-c1c(ssc1=S)C(C)(C)N2C(=O)CN1C(=O)c2ccccc2C1=O,11.6% (inactive)
8,Cc1ccc(Oc2cc(NC(=O)CCCn3nc(C)c([N+](=O)[O-])c3C)cc([N+](=O)[O-])c2)cc1,-12.5% (inactive)
9,CC(C)OC(=O)CN1C(=O)C(=O)c2ccccc21,96.4% (active)
10,Cc1ccc(S(=O)(=O)NC[C@H]2O[C@@H](n3cnc4c(N)ncnc43)[C@H](O)[C@@H]2O)s1,16.3% (inactive)
11,COc1cccc(-c2ccc(C#N)c(SCC(=O)NCCc3ccc(Cl)cc3)n2)c1,-45.6% (inactive)
12,C=CCn1c(N)c(C(=O)OCC(C)C)c2nc3ccccc3nc21,55.7% (active)
13,CCn1cc(/C=C2/SC(=S)NC2=O)c(C)n1,9.33% (inactive)
14,Cc1cc(C)cc(NC(=O)C2CCCN2S(=O)(=O)c2cccc3cccnc23)c1 (stereo not given),7.78% (inactive)
15,COc1cc(C(C)=O)ccc1OC(=O)CN1C(=O)c2ccccc2C1=O,17.3% (inactive)
16,C=CCn1c(C(C)NC(=O)CC)nc2ccccc21 (stereo not given),18% (inactive)
17,CN(C)CCn1c2c(c(SCC(=O)NCc3ccccc3)nc1=O)CCC2,-0.58% (inactive)
18,O=C1C(Cc2ccc(O)cc2)NC(=S)N1Cc1ccccc1 (stereo not given),17.3% (inactive)
19,Cc1nc2cc(NC(=O)CSc3nc4c(C)cccc4cc3C#N)ccc2s1,12.7% (inactive)
20,COC(=O)c1c(NC(=O)C(=O)N2CCCCC2)sc2c1CC(C)(C)OC2,-12.8% (inactive)
21,Cc1cc(C)c(S(=O)(=O)n2cc(C(C)C(N)C(=O)O)c3ccccc32)c(C)c1 (stereo not given),8.06% (inactive)
22,Cc1cccc(-n2c(SCC(N)=O)nc3c(c2=O)C2(CCCCC2)Cc2ccccc2-3)c1,-5.65% (inactive)
23,COc1cccc(CNC(=O)C2CCCN(S(=O)(=O)N3CC(C)CC(C)C3)C2)c1 (stereo not given),16% (inactive)
24,Cc1cccc(C)c1NC(=O)C(Cl)C(=O)c1ccccc1 (stereo not given),34.4% (active)

row,Structure (SMILES),inhibition
1,CC(CC(=O)N1CCN(c2ccccc2)CC1)S(=O)(=O)c1ccc2c(c1)NC(=O)CS2 (stereo not given),4.28% (inactive)
2,O=C(COC(=O)Cn1cnc2ccccc2c1=O)NCC12CC3CC(CC(C3)C1)C2,0.67% (inactive)
3,Cc1ccc(NC(=O)CN2CCCCC2)c2c1CC(C)(C)O2,-2.22% (inactive)
4,N#C/C(=C/c1ccc(Cl)cc1)NC(=O)c1ccccc1,-2.56% (inactive)
5,Cn1c(=S)sc2ccc3ccccc3c21,-28.3% (inactive)
6,O=C1N=C(N2CCOCC2)CS1,0.02% (inactive)
7,O=C(CNC(=O)c1ccccc1Br)NCCSc1ccc(Br)cc1,3.63% (inactive)
8,CSCCC(NC(=O)COc1ccccc1)C(=O)OCC(=O)c1cc2ccccc2o1 (stereo not given),68.4% (active)
9,CC(c1cccnc1)N(CCN(C)C)C(=O)Nc1ccc(Cl)c(Cl)c1 (stereo not given),-197% (inactive)
10,O=C(/C=C/c1ccc(Cl)cc1)NCCCn1ccnc1,1.46% (inactive)
11,CC1CC2=C(CC1/C=N/NC(N)=S)C(C)(C)CCC2 (stereo not given),-16.2% (inactive)
12,CCOC(=O)N1CCN(C(=O)c2ccccc2N(Cc2ccccc2)S(=O)(=O)c2ccc(OC)cc2)CC1,-2.13% (inactive)
13,COC(=O)C1=C(C(=O)OC)[C@@H]2N(C)c3ccccc3[C@@]23C[C@@H](C(=O)OC)N(C(=O)c2ccco2)C3=N1,7.48% (inactive)
14,O=C1c2ccccc2C(=O)N1c1ccccc1S(=O)C(F)(F)F (stereo not given),1.53% (inactive)
15,Cc1cccc(C)c1NC(=O)CN(C)C(=O)CCC(=O)c1ccccc1,3.3% (inactive)
16,Cc1ccc(S(=O)(=O)N(C)c2ccc(OCC(=O)NC3=NCCS3)cc2)cc1,7.13% (inactive)
17,CC(=O)Nc1ccc(S(=O)(=O)N2CCN(c3ccc([N+](=O)[O-])c(NCCN4CCOCC4)c3)CC2)cc1,4.65% (inactive)
18,CCC1Nc2ncnc(N3CCN(c4ccccc4)CC3)c2N(Cc2ccc(Cl)cc2)C1=O (stereo not given),72.3% (active)
19,CCOc1ccc(NC(=O)c2cccc3c2C(=O)N(CC2CCCO2)C3)cc1 (stereo not given),23.6% (active)
20,Cn1nc([N+](=O)[O-])nc1Sc1ccc(C(C)(C)C)cc1,-22.7% (inactive)
21,O=C(NCC1COc2ccccc2O1)C1(c2ccccc2)CCCC1 (stereo not given),4.79% (inactive)
22,CCN1CC=C2C(C#N)=C(N)C(C#N)(C#N)[C@H](c3ccoc3)[C@H]2C1,-33.3% (inactive)
23,Cc1cc(=O)oc2c1c(C)nn2-c1ccc(Cl)cc1,11% (inactive)
